Inconclusive results are not listed. Activity calls are given as the source filed them. Calls follow the shape of the dose curve; as a rule, active = well fitted curve in the direction sought with a large enough effect; inconclusive = small, poorly fitted or top-dose-only effect, or another doubt; inactive = no such curve, though single readings can be large; an effect the other way counts as inactive or inconclusive.
Columns and labels:
[1] = molecular target: Rap guanine nucleotide exchange factor 3 (Homo sapiens) (UniProt O95398); test: Confirmatory qHTS for antagonist of cAMP-regulated guanine nucleotide exchange factor 3 (EPAC1) (AID 1645880); conditions: EPAC1 Rap1B-BODIPY-GDP exchange, fluorescence; activity, negative = inhibition: at 115 µM (top of the series); also: nearly all actives have a fitted effect of over 55% in size; also: potency is read from the fitted curve at half-maximal effect;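 as to activity, negative = inhibition: plate controls were DMSO only for no effect and full effect of the ATA control for full effect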
In short: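 Released BODIPY-GDP fluoresces less than Rap1-bound BODIPY-GDP; the signal is followed at 480/540 nm at 5-min intervals over 30 min, after 5 min at room temperature. Reactions contain 100 nM EPAC1, 250 nM RAP1B-BODIPY-GDP and 50 uM GDP; results are normalized to ATA and DMSO.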

[2] = molecular target: Rap guanine nucleotide exchange factor 3 (Homo sapiens) (UniProt O95398); test: Confirmatory qHTS for agonist of cAMP-regulated guanine nucleotide exchange factor 3 (EPAC1) (AID 1645881); also: nearly all actives have a fitted effect of over 75% in size; also: potency is read from the fitted curve at half-maximal effect;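 as to activation: EPAC1 catalysed release of BODIPY-GDP from Rap1B seen as fluorescence loss; 100% = effect of cAMP agonist control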
[3] = molecular target: Rap guanine nucleotide exchange factor 4 (Homo sapiens) (UniProt Q8WZA2); test: Confirmatory qHTS for agonist of cAMP-regulated guanine nucleotide exchange factor 4 (EPAC2) (AID 1645884);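 also: nucleotide exchange releases bodipy-GDP from Rap1 and this lowers its fluorescence; nearly all actives have a fitted effect of over 65% in size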; also: potency is read from the fitted curve at half-maximal effect; as to activation: % is scaled to controls: 0 for no effect and ±100 for the full control effect
[4] = molecular target: Rap guanine nucleotide exchange factor 4 (Homo sapiens) (UniProt Q8WZA2); test: Confirmatory qHTS for antagonist of cAMP-regulated guanine nucleotide exchange factor 4 (EPAC2) (AID 1645885); also: nearly all actives have a fitted effect of over 25% in size; also: potency is read from the fitted curve at half-maximal effect; as to activity change, negative = inhibition: % is scaled to controls: 0 for no effect and ±100 for the full control effect
[5] = molecular target: Rap guanine nucleotide exchange factor 3 (Homo sapiens) (UniProt O95398); test: Counterscreen qHTS for antagonist of cAMP-regulated guanine nucleotide exchange factor 3 (EPAC1) (AID 1645888); also: % of control where 0% means no effect
In short: (§1)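 Rap1B–BODIPY-GDP (250 nM) with 50 uM GDP; compounds pin-transferred to 9.74 nM–152 uM final (activator) or from 7.32 nM upwards (inhibitor). Fluorescence Ex/Em 480/540 nm read at 5 and 30 min, then after adding cAMP or buffer, at room temperature.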

[6] = molecular target: Rap guanine nucleotide exchange factor 3 (Homo sapiens) (UniProt O95398); test: Counterscreen qHTS for agonist of cAMP-regulated guanine nucleotide exchange factor 3 (EPAC1) (AID 1645889); also: nearly all actives have a fitted effect of over 40% in size; also: potency is read from the fitted curve at half-maximal effect; as to activation: % of control where 0% means no effect
In short: as §1

Chain of Rap guanine nucleotide exchange factor 3 (Homo sapiens) (O95398 whole entry, looked up): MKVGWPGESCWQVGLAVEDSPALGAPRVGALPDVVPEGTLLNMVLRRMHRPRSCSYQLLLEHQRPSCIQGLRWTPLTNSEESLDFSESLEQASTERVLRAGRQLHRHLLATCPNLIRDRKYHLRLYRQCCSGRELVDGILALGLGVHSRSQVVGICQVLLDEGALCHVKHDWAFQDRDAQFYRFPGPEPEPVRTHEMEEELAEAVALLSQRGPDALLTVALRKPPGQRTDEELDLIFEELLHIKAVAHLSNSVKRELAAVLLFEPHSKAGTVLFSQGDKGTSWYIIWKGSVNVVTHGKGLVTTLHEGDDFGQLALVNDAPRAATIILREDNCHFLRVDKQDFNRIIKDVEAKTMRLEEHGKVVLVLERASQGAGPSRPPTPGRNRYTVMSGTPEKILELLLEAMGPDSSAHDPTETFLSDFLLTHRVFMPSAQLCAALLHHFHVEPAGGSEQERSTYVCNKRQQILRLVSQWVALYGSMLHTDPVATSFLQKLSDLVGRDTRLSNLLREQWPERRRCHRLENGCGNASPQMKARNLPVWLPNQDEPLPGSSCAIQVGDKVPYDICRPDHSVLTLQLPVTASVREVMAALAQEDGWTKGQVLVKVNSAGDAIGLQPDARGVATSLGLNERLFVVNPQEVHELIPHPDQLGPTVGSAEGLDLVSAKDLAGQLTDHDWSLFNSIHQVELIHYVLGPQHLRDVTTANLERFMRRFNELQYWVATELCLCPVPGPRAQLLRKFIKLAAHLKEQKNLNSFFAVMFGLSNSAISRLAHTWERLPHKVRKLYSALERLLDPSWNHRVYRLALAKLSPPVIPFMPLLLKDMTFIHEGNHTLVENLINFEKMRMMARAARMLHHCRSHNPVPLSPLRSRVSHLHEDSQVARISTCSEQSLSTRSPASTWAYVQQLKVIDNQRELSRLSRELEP
Chain of Rap guanine nucleotide exchange factor 4 (Homo sapiens) (Q8WZA2 whole entry, looked up): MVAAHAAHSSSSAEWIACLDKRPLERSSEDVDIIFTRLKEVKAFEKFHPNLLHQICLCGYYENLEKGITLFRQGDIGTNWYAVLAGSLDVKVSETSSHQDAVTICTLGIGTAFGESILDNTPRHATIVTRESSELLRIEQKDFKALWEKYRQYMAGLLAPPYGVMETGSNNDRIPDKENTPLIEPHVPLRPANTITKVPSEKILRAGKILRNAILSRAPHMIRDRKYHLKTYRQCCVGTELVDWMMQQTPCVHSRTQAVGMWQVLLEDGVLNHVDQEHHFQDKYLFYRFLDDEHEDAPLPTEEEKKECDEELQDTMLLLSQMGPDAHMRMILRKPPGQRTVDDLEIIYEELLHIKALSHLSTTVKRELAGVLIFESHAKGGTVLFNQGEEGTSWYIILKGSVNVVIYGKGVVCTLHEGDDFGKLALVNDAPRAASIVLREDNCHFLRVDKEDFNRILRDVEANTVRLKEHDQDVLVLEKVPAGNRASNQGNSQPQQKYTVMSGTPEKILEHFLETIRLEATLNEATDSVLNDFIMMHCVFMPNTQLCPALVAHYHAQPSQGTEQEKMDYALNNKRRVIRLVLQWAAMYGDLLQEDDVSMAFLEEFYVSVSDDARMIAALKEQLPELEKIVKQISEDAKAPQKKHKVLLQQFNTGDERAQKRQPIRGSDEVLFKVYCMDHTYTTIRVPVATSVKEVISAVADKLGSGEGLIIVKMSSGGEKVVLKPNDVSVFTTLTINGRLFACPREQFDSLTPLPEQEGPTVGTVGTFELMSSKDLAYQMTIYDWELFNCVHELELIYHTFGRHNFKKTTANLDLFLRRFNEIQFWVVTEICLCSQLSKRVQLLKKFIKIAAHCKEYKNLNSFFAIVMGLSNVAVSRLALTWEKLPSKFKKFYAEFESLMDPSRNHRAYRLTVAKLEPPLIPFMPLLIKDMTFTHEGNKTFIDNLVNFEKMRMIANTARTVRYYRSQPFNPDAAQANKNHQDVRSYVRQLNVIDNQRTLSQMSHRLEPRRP

O=C(NCc1ccco1)c1sc(=S)n2c1[nH]c(=O)c1ccccc12
active: Potency [1] 14.1 µM
inactive: Potency [2] | activation [3] 1.94% [at 17.1 µM, percent relative to cAMP agonist control] | Potency [4] | activity change, negative = inhibition [5] 3.28% [at 30.8 µM] | activation [6] -8.6% [at 30.8 µM]

O=C(Nc1ccccc1C(=O)O)c1cccc(S(=O)(=O)Nc2ccc(Br)cc2)c1
inactive: Potency [2] | Potency [3] | Potency [5] | Potency [6]
active: Potency [1] 75.7 µM | Potency [4] 42.6 µM

Cc1cc(C)c2cccc(N)c2n1
inactive: Potency [1] | Potency [2] | activation [3] 3.77% [at 17.1 µM, percent relative to cAMP agonist control] | Potency [4] | activity change, negative = inhibition [5] 8.48% [at 30.8 µM] | activation [6] 7.96% [at 30.8 µM]

CC(C)c1nn2c(=O)cc(COC(=O)c3cccc(NC(=O)c4cccs4)c3)nc2s1
inactive: Potency [1] | Potency [2] | Potency [3] | Potency [4] | Potency [5] | Potency [6]

COc1nc(C)cc(C)c1S(=O)(=O)c1ccc(Cl)cc1
inactive: Potency [1] | Potency [2] | activation [3] 6.22% [at 17.1 µM, percent relative to cAMP agonist control] | Potency [4] | activity change, negative = inhibition [5] -12.6% [at 30.8 µM] | activation [6] 27.8% [at 30.8 µM]

O=S(=O)(NCC1(N2CCOCC2)CCCCC1)c1ccc(Cl)cc1C(F)(F)F
inactive: Potency [1] | Potency [2] | Potency [3] | Potency [4] | Potency [5] | Potency [6]

O=C(N/N=C/c1ccc(-c2ccc(Cl)c(C(=O)O)c2)o1)c1cc2c(ccc3ccccc32)o1
active: Potency [1] 12.6 µM
inactive: Potency [2] | activation [3] 0.332% [at 17.1 µM, percent relative to cAMP agonist control] | Potency [4] | activity change, negative = inhibition [5] -35.1% [at 30.8 µM] | activation [6] 12% [at 30.8 µM]

c1cncc(-c2nc(NCCCN3CCOCC3)c3c4c(sc3n2)CCC4)c1
inactive: Potency [1] | Potency [2] | Potency [3] | Potency [4] | Potency [5] | Potency [6]

Cc1ccc(Cc2cnc(N3C(=N)SC(c4ccccc4)C3=O)s2)cc1 (configuration not stated)
inactive: Potency [1] | Potency [2] | activation [3] 9.77% [at 17.1 µM, percent relative to cAMP agonist control] | Potency [4] | activity change, negative = inhibition [5] -12.3% [at 30.8 µM] | activation [6] 27.7% [at 30.8 µM]

COc1ccc(Cl)cc1NC(=O)CN1CCc2ccccc21
inactive: Potency [1] | Potency [2] | activation [3] 2.78% [at 17.1 µM, percent relative to cAMP agonist control] | Potency [4] | activity change, negative = inhibition [5] -6.37% [at 30.8 µM] | activation [6] 14.8% [at 30.8 µM]

CCC(C)(C)NC(=O)C(c1ccccn1)N(C(=O)c1csnn1)C1CCCCC1 (configuration not stated)
inactive: Potency [1] | Potency [2] | Potency [3] | Potency [4] | Potency [5] | Potency [6]

COc1ccc(-c2ccc(C(=O)NCCN3CCOCC3)c3occc23)c(C)c1
inactive: Potency [1] | Potency [2] | Potency [3] | Potency [4] | Potency [5] | Potency [6]

Cc1ccccc1N=C(c1ccccc1)C1C(=O)c2ccccc2C1=O
inactive: Potency [1] | Potency [2] | activation [3] 8.41% [at 17.1 µM, percent relative to cAMP agonist control] | Potency [4] | activity change, negative = inhibition [5] -5.51% [at 30.8 µM] | activation [6] 13.3% [at 30.8 µM]

O=C(CNC(=O)c1sc2ccccc2c1Cl)NCc1cccc(C(F)(F)F)c1
inactive: Potency [1] | Potency [2] | Potency [3] | Potency [4] | Potency [5] | Potency [6]

O=S(=O)(O)c1cccc(N=Nc2c(O)ccc3ccccc23)c1
active: Potency [1] 37.9 µM | Potency [4] 23.9 µM
inactive: Potency [2] | Potency [3] | Potency [5] | Potency [6]

COc1ccc([C@@H]2[C@@H]3C(=O)N(C(C)(C)C)C(=O)[C@@H]3[C@]3(Cc4ccccc4)C(=O)N(c4cccc(Br)c4)C(=O)N23)cc1
inactive: Potency [1] | Potency [2] | activation [3] 2.72% [at 17.1 µM, percent relative to cAMP agonist control] | Potency [4] | activity change, negative = inhibition [5] -15.9% [at 30.8 µM] | activation [6] 10.3% [at 30.8 µM]

O=C(C1CCN(S(=O)(=O)N2CCOCC2)CC1)N1CCN(c2ccccc2)CC1
inactive: Potency [1] | Potency [2] | Potency [3] | Potency [4] | Potency [5] | Potency [6]

O=C(CN(Cc1ccco1)C(=O)c1ccc(Cl)cc1)Nc1c(Cl)cc(Cl)cc1Cl
inactive: Potency [1] | Potency [2] | Potency [3] | Potency [4] | Potency [5] | Potency [6]

Cc1ccc(S(=O)(=O)NN2C(=O)/C(=C/c3cccnc3)SC2=S)cc1
active: Potency [1] 42.6 µM
inactive: Potency [2] | Potency [3] | Potency [4] | Potency [5] | Potency [6]

Cc1nc(-[n+]2nc(-c3ccncc3)nn2-c2ccccc2)sc1C
inactive: Potency [2] | activation [3] 5.19% [at 17.1 µM, percent relative to cAMP agonist control] | Potency [4] | activity change, negative = inhibition [5] -23.3% [at 30.8 µM] | activation [6] 2.91% [at 30.8 µM]
active: Potency [1] 22.4 µM

Cc1ccc(S(=O)(=O)NCCC(=O)N2CCC(Cc3ccccc3)CC2)cc1
inactive: Potency [1] | Potency [2] | activation [3] 3.1% [at 17.1 µM, percent relative to cAMP agonist control] | Potency [4] | activity change, negative = inhibition [5] -15.5% [at 30.8 µM] | activation [6] 8.49% [at 30.8 µM]

O=C(Nc1ccc(-c2nnc(-c3ccco3)o2)cc1)C(c1ccccc1)c1ccccc1
inactive: Potency [1] | Potency [2] | Potency [3] | Potency [4] | Potency [5] | Potency [6]

CN(CC(=O)Nc1ccccc1Sc1ccccc1)C1CCCCC1
inactive: Potency [1] | Potency [2] | Potency [3] | Potency [4] | Potency [5] | Potency [6]

O=C(O)c1ccc(/C=N/NC(=O)c2ccc(CN3c4cccc5cccc(c45)S3(=O)=O)cc2)cc1
active: Potency [1] 44.7 µM
inactive: Potency [2] | activation [3] -4.21% [at 17.1 µM, percent relative to cAMP agonist control] | Potency [4] | activity change, negative = inhibition [5] 3.17% [at 30.8 µM] | activation [6] 13.7% [at 30.8 µM]

Cc1cccc(NC(=O)C2CCCN(S(=O)(=O)c3ccc4c(c3)oc(=O)n4C)C2)c1 (configuration not stated)
inactive: Potency [1] | Potency [2] | activation [3] 3.99% [at 17.1 µM, percent relative to cAMP agonist control] | Potency [4] | activity change, negative = inhibition [5] -11.5% [at 30.8 µM] | activation [6] 7.38% [at 30.8 µM]

O=C(COc1ccccc1/C=C\c1[nH]c(=O)[nH]c(=O)c1[N+](=O)[O-])Nc1ccccc1
active: Potency [1] 10 µM
inactive: Potency [2] | activation [3] 2.16% [at 17.1 µM, percent relative to cAMP agonist control] | Potency [4] | activity change, negative = inhibition [5] 2.03% [at 30.8 µM] | activation [6] 7.06% [at 30.8 µM]

Cc1ccn2c(=O)c(NC(=O)c3ccc(Br)o3)c(C)nc2c1
inactive: Potency [1] | Potency [2] | activation [3] 4.58% [at 17.1 µM, percent relative to cAMP agonist control] | Potency [4] | activity change, negative = inhibition [5] -1.7% [at 30.8 µM] | activation [6] -2.62% [at 30.8 µM]

COc1cc(NC(=O)CCc2c(C)nc3c4c(C)cc(C)nc4nn3c2C)cc(OC)c1
inactive: Potency [1] | Potency [2] | Potency [3] | Potency [4] | Potency [5] | Potency [6]

COc1ccccc1N1CCN(S(=O)(=O)c2ccc3c(c2)NC(=O)C(C)C(=O)N3)CC1 (configuration not stated)
inactive: Potency [1] | Potency [2] | Potency [3] | Potency [4] | Potency [5] | Potency [6]

C[C@H]1CN([C@@H](C)CO)C(=O)CCCn2cc(nn2)CO[C@@H]1CN(C)S(=O)(=O)c1ccc(-n2cccn2)cc1
inactive: Potency [1] | Potency [2] | Potency [3] | Potency [4] | Potency [5] | Potency [6]

Cc1nnc(SCc2nnc(-c3ccc(Cl)cc3)o2)n1-c1ccccc1
inactive: Potency [1] | Potency [2] | Potency [3] | Potency [4] | Potency [5] | Potency [6]

COC(=O)/C(N=Nc1cccc(C(F)(F)F)c1)=C(\C)O
inactive: Potency [1] | Potency [2] | activation [3] 10.2% [at 17.1 µM, percent relative to cAMP agonist control] | Potency [4] | activity change, negative = inhibition [5] -9.14% [at 30.8 µM] | activation [6] 22.5% [at 30.8 µM]

COc1cccc(-n2ccn(CC(=O)NCc3ccc(C)cc3)c(=O)c2=O)c1
inactive: Potency [1] | Potency [2] | Potency [3] | Potency [4] | Potency [5] | Potency [6]

CCCCn1cc2c(c1-c1ccccc1Br)c(=O)n(C)c(=O)n2C
inactive: Potency [1] | Potency [2] | Potency [3] | Potency [4] | Potency [5] | Potency [6]

COc1ccc(/C=N\NC(=O)c2cc3c(ccc4ccccc43)o2)cc1O
inactive: Potency [1] | Potency [2] | activation [3] 5.26% [at 17.1 µM, percent relative to cAMP agonist control] | Potency [4] | activity change, negative = inhibition [5] 0.0783% [at 30.8 µM] | activation [6] 29.4% [at 30.8 µM]

O=C(COc1ccccc1[N+](=O)[O-])Nc1cccc(C(=O)Nc2ccccc2C(=O)O)c1
inactive: Potency [2] | Potency [3] | Potency [4] | Potency [5] | Potency [6]
active: Potency [1] 23.9 µM

CCN(CC)c1ccc2c(c1)OC(N)=C(C#N)C2c1cccnc1 (configuration not stated)
inactive: Potency [1] | Potency [5]
active: Potency [2] 89.1 µM | Potency [3] 100 µM | Potency [4] 75.7 µM | Potency [6] 35.5 µM
